Drawing on the OligoGym collection, this text covers sensor-assay potency score (higher = more potent) for 40 sequences.
Also: reference of the scale not given here.

In one test the target is APOA4. The test is described as follows: pooled miR-30 sensor sort-seq; sequence = guide strand. As to conditions: shRNA.
In turn, TTCTCCTTGAAGGTGCTGAAGA returned a sensor-assay potency score (higher = more potent) of -1.33. The same measure, in the same setting: in the case of TCGGAACTCCTCCACCTGCTGG it was -1.28; in that of TTCTGGTCGATCTTGGCCTTGA, -0.621; in that of TTCTTCTGCAGGTCACCTGCGT, -0.176. On the same count and under the same terms, in the case of TCTTCTGCAGGTCACCTGCGTA it was -1.37. The sequence TCGGCGTTCTTCTTCATCTGGA returned a sensor-assay potency score (higher = more potent) of -0.527.

In the next test the target is APOBEC1. Described as above. As to conditions: shRNA.
With TAATCTGAATAGTTACTCCACT, the sensor-assay potency score (higher = more potent) is -0.77. Still for that read-out and setting: in the case of TTGAAATCTTTAAACAGGGTGG it was 0.0773; in that of TACAACATCATCCACAGAGGTG, -0.853. The same measure, in the same setting: in the case of TTGCCGATTTTGTTGATCCATG it was -1.51. On the same count and under the same terms, in the case of TTTAGTGGGTCATCATTGCTTG it was -0.449; in that of TTTCGTAGAGCAGACAGGCCTC, -0.178; in that of TAACAAGGTCCCTGAGACCTTG, -0.747. TTTTTATAAAATTAACTTCCAC had a sensor-assay potency score (higher = more potent) of -0.469.

Consider TTGATTTCGTAGAGCAGACAGG, for which the sensor-assay potency score (higher = more potent) was -1.09.

Turning to TATAAAATTAACTTCCACGTGA, the sensor-assay potency score (higher = more potent) worked out at 0.0953. The same measure, in the same setting: in the case of TAGTTGACAAAATTCCTCCAGC it was 0.113; in that of TAGAAGACGTCAAACTCCCAGG, -0.81; in that of TAAAATTAACTTCCACGTGATT, -0.973.

The sequence TTTTTGCCTGAGCTTCGCCAGA displayed a sensor-assay potency score (higher = more potent) of -1.38. Take TTAACTTCCACGTGATTGGTGG: the sensor-assay potency score (higher = more potent) is 0.311. On the same count and under the same terms, in the case of TTTTGTTGATCCATGTGCCAAA it was -1.26. Sequence ATAATCTGAATAGTTACTCCAC yielded a sensor-assay potency score (higher = more potent) of 0.108. TTAAACAGGGTGGAAGACTTAG yielded a sensor-assay potency score (higher = more potent) of -0.633. TGAAAATCTCTTTCTGACGTAA gave a sensor-assay potency score (higher = more potent) of -0.0382. Still for that read-out and setting: in the case of TAGAATTATGCAGTGCAGCTCC it was 0.275; in that of TCCACTGTTAACAAGGTCCCTG, -0.838; in that of AATTATGCAGTGCAGCTCCAGT, -0.901. TTTTATAAAATTAACTTCCACG registered a sensor-assay potency score (higher = more potent) of -0.657. In the case of TAGAGTCACACCAGGGTGCCGA, the sensor-assay potency score (higher = more potent) was -0.942.

The next test has as its target APOBEC3A. The test is described as above. The settings on record: shRNA.
As to TTGATCGGGAGCATACTGCTTT, the sensor-assay potency score (higher = more potent) was 0.642.

TTAGTCTAGATATGAAGCCAAA returned a sensor-assay potency score (higher = more potent) of -1.73. Still for that read-out and setting: in the case of TGTGGATCCATCAAGTGTCTGG it was -0.129; in that of TTAAATTCATCGTAGGTCATGA, 0.00462; in that of TGCTGGTCCATCTTGACCGAGG, -1.28.

Regarding TAAAAATCTACTTGATCGGGAG, the sensor-assay potency score (higher = more potent) came out at 0.575.

In the case of TACATTGAAAATTATTCTGAGA, the sensor-assay potency score (higher = more potent) was -1.07. Sequence TTCGTAGCACAGGTAGGTCTTA yielded a sensor-assay potency score (higher = more potent) of -0.473.

For the sequence AATCTTACTATTGTGTACTTGG, the sensor-assay potency score (higher = more potent) turned out to be 0.0307. For TATTCTGAGAATATTGAGCATA, the sensor-assay potency score (higher = more potent) is -1.17.
